# Compound activity deposited in PubChem by National Center for Advancing Translational Sciences (NCATS).
# 12-LOX inh: blocks human arachidonate 12S-lipoxygenase; hit rate 1.1% among 580,000; purified 12hLO, xylenol orange hydroperoxide absorbance; Potency, µM (top dose mostly 108 µM), for the others: at the top dose activity change, negative = inhibition, actives largely listed as inhibitors; P18054; further: potency means the concentration at half of the fitted maximal effect
# Target sequence (P18054 whole entry, looked up): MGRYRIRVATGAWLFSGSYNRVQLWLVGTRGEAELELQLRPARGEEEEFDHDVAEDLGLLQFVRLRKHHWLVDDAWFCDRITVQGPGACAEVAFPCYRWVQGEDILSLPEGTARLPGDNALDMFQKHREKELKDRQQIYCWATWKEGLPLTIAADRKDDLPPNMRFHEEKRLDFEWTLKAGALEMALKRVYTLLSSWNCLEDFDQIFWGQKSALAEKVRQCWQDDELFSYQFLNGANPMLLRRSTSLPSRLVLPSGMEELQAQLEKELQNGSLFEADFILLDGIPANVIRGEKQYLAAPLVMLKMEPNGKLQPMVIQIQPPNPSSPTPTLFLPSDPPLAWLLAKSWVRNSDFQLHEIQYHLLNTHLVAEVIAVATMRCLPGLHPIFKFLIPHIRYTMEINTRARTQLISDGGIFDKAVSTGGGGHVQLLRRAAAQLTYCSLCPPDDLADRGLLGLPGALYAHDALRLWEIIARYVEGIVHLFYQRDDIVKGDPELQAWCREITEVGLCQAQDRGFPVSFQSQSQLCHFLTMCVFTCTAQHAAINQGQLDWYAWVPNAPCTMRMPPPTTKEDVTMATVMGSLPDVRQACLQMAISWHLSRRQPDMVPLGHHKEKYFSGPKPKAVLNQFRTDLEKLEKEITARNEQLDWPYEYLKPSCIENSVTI
#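 Hydroperoxide product was detected by ferrous iron/xylenol orange as the 573 to 405 nm absorbance ratio. Arachidonic acid at 40 uM (final) was turned over for 30 min at room temperature by 150 nM human 12hLO, pH 7.0 Hepes buffer, after 15 min compound preincubation.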
# HT1080 IDH1KD tx: toxicity to HT-1080 IDH1 knockdown cells (counter line) | HT-1080 IDH1 knockdown viability, ATP luminescence, 48 h | Potency, µM (series often up to 46.1 µM), without a hit: at the top dose activity, negative = toxicity, usual class: cytotoxic | hit rate 2% among 360,000;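 further: potency means the concentration at half of the fitted maximal effect; 0% = DMSO wells and -100% = cell-free medium wells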
#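 IDH1KD HT-1080 cells, 750/well, RPMI + 5% FBS; compound pinned after 2 h settling; 48 h, 37 °C; CellTiter-Glo luminescence; % activity normalised to DMSO and no-cell wells; curves fitted, classed by r2 and efficacy.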
# IL-1B inflam inh: inflammasome signaling inhibition, IL-1 beta readout; THP-1 LPS/ATP IL-1B secretion, AlphaLISA, 16 h; hits give low values; activity change, % at 57.5 µM; hit rate 4.7% among 360,000; AID 743279; in the data active means activity change below about -50%; inconclusive means mostly about -30% to -49%
#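 Secreted IL-1B measured by AlphaLISA bead assay after 16 h compound exposure of THP-1 cells; compounds (final up to 57.5 uM) added 1 h before LPS (250 ng/mL) and ATP (1.25 mM) stimulation; lower signal means less secretion.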
# HT1080-NT tox: kills 2HG-producing HT-1080-NT fibrosarcoma cells; HT-1080-NT fibrosarcoma viability, CellTiter-Glo ATP luminescence, 48 h; Potency, µM (series often up to 46.1 µM), for inactives: at the highest dose activity, negative = less viability, hits mostly cytotoxic; hit rate 1.6% among 360,000; AID 686970;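 further: NT is the 2HG producing partner of a matched IDH1 knockdown line; potency means the concentration at half of the fitted maximal effect; 0% = DMSO-treated cells and -100% = media-only wells without cells; nearly all actives have a fitted effect of over 55% in size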
#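 Viability by CellTiter-Glo luminescence after 48 h compound exposure at 37C of HT-1080-NT cells (750/well, RPMI, 5% FBS). % activity scaled between DMSO wells and medium-only wells, then curve-fitted and categorized by curve class.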
# TDP1 cell CPT: DT40-hTDP1 cell growth loss with CPT. chicken DT40 Tdp1-/-;hTDP1 cells + 20 nM CPT, ATP luminescence, 48 h. Potency, µM (titrated, usually from 46.2 µM), for inactives: top-dose activity change, negative = growth inhibition, actives largely listed as inhibitors. hit rate 12% among 420,000. AID 686979; further: potency means the concentration at half of the fitted maximal effect; nearly all actives have a fitted effect of over 55% in size
#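 Chicken DT40 Tdp1-/- cells complemented with human TDP1, 400 cells/well, exposed to compounds plus 20 nM camptothecin for at least 48 h at 37 C; viability read as ATP content by CellTiter-Glo luminescence.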
# TDP1 cell noCPT: qHTS for Inhibitors of human tyrosyl-DNA phosphodiesterase 1 (TDP1): qHTS in cells in absence of CPT. Potency, µM (series often up to 46.2 µM), without a hit: at the highest dose activity change, negative = growth inhibition, most hits filed as inhibitors. DT40 Tdp1-/- hTDP1 cells, no CPT, ATP luminescence, 48 h. hit rate 15% among 420,000. AID 686978, 2013; further: potency means the concentration at half of the fitted maximal effect; nearly all actives have a fitted effect of over 55% in size
#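 Chicken DT40 Tdp1-/- cells complemented with human TDP1, screened without camptothecin (DMSO vehicle only), 400 cells/well. Compounds pin-transferred, cells incubated at 37 °C for at least 48 hr. Growth read as ATP-dependent luminescence (CellTiter-Glo, 30 min at RT).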
# * marks the source's active call; other numbers are inactive results; ? = inconclusive; / = no result given; [ ] = remark or other dose. This is one part of a sample in which hits are shown more often than they occur. Unless noted, the call rests on the fitted dose curve; in most records, active means well fitted curve in the direction sought with a large enough effect; inconclusive means small, poorly fitted or top-dose-only effect, or another doubt; inactive means no such curve, though single readings can be large; an effect the other way counts as inactive or inconclusive. Unless noted, on the % scale 0 is the no-effect control and ±100 the full control effect.
SMILES,12-LOX inh,HT1080 IDH1KD tx,IL-1B inflam inh,HT1080-NT tox,TDP1 cell CPT,TDP1 cell noCPT
CO/N=C/c1ccc(C(=O)Oc2ccc(Cl)cc2C)cc1,-5%,/,/,/,/,/
CC(=O)Nc1nonc1-c1nnc(SCC(=O)Nc2c(C)cccc2C)n1-c1ccccc1,-21%,/,/,/,?,-29%
CC(=O)N1c2ccccc2C(=O)C1N(C)c1ccc(C)cc1 (centres undefined),-19%,-13%,-11,-14%,2%,?
CCOc1ccccc1N(C(=O)c1snc(C(N)=O)c1N)C(C(=O)NC1CCCC1)c1ccco1 (centres undefined),-11%,-1%,-16,-6%,-1%,-4%
Cc1cccc(N(CC(=O)Nc2ccc(Br)cc2)S(C)(=O)=O)c1C,?,/,/,/,?,21µM*
CCOc1ccc(C(=O)N2CCC([C@@H]3CNC[C@H]3CO)CC2)cc1OCC,18%,/,/,/,/,/
O=C(CCN1C(=O)/C(=C/c2ccccc2Cl)SC1=S)NCCCN1CCOCC1,1%,-9%,-9,3%,?,?
C=CCNC(=S)N/N=C/c1ccc(C)c([N+](=O)[O-])c1,-4%,-3%,?,-2%,15µM*,6.5µM*
O=C(NC(=S)Nc1cccc(Cl)c1Cl)C1CC1,0%,-9%,77,-11%,13µM*,?
COc1cc2ncnc(N3CCN(C(=O)Nc4ccc(Oc5ccccc5)cc4)CC3)c2cc1OC,/,/,/,/,11µM*,11µM*
Cn1c(=O)c(C(=O)CCl)c(N)n(Cc2ccccc2)c1=O,?,-19%,-95*,-6%,4.1µM*,4.6µM*
CN(C)c1nc2c(c(=O)[nH]1)CCN(Cc1cccc(OC(F)(F)F)c1)CC2,35%,/,/,/,/,/
CCOC(=O)c1c(C)oc2nc(C)nc(NCCc3ccc(C)cc3)c12,-12%,/,/,/,21µM*,?
O=C(O)CCC(=O)OCCN(Cc1ccc(Oc2ccc([N+](=O)[O-])cc2)cc1)C(=O)C(Cl)Cl,-12%,-5%,4,4%,18µM*,?
CCN1CCN(CCCNC(=O)CN2CC3CC(C2)[C@H]2CCCC(=O)N2C3)CC1 (some centres undefined),17%,/,/,/,/,/
CC(OC(=O)c1ccccc1NS(=O)(=O)c1cccc(C(F)(F)F)c1)C(=O)N(C)Cc1ccccc1 (centres undefined),-4%,0%,-23,-7%,?,23µM*
COc1cccc(-c2cc(C3CCN(C(=O)Nc4ccc5c(c4)OCCO5)CC3)[nH]n2)c1,-5%,/,/,/,/,/
C[C@H]1CN([C@@H](C)CO)C(=O)c2cc(C#Cc3cccnc3)cnc2O[C@H]1CN(C)Cc1ccc(F)cc1,-15%,0%,-8,1%,?,?
COc1cc(Cn2c3ccc(NC(=O)NCCc4ccccc4)cc3c(=O)n2C)ccc1F,-23%,-12%,-5,-17%,?,?
Cc1c(C)n(-c2ccccc2)c2ncn(CC(=O)NCCc3ccc(Cl)cc3)c(=O)c12,1%,/,/,/,/,/
CC1(C)c2ccccc2C(=O)c2ccccc21,0%,2%,-19,8%,-30%,?
CCC1(C(=O)N2CCc3ccccc3C2)CCCCC(=O)N1 (centres undefined),2%,/,/,/,/,/
CCOc1ccc(NC(=O)CN(c2ccc(CC)cc2)S(=O)(=O)c2c(C)noc2C)cc1,9%,/,/,/,12µM*,13µM*
CCn1nc(-c2ccccc2)c(-c2ccccc2)c(C(=O)Nc2ccc(S(N)(=O)=O)cc2)c1=O,-16%,/,/,/,?,?
Clc1ccc(CNCCC2=CCCCC2)cc1,-22%,-21%,-76*,6%,-18%,-21%
SMILES,12-LOX inh,HT1080 IDH1KD tx,IL-1B inflam inh,HT1080-NT tox,TDP1 cell CPT,TDP1 cell noCPT
Cc1cc(C)c(NC(=O)CN2CCN(c3ccccn3)CC2)c(C)c1,?,11%,-7,15%,19%,-18%
O=C(NCc1noc(-c2cccs2)n1)[C@H]1CNC[C@H](C(=O)N2CCCC2)C1,5%,/,/,/,/,/
O=C1NC[C@H](CCCCN2C[C@H](Cc3ccc(O)cc3)N(CC3CCCCC3)C(=O)C2=O)N(CC2CCCCC2)C1=O,45µM*,5%,13,7%,2%,-11%
O=C(C1CCCCC1)N1C[C@H](n2cc(-c3ccc(F)cc3)nn2)[C@@H](O)C[C@@H]1c1ccc(Cl)cc1,-41%,?,-56*,?,?,16µM*
Cc1sc2nc(CN3CCOCC3)nc(Sc3nnnn3C3CCCC3)c2c1C,-9%,/,/,/,/,/
COc1ccc(Cc2nc3ccc(C(=O)NC(C)Cc4ncccc4C)cc3o2)cc1OC (centres undefined),5%,1%,-8,2%,18µM*,?
O=S(=O)(c1ccc(NC(=S)N2CCN(c3ccccc3F)CC2)cc1)N1CCOCC1,0%,-24%,?,-1%,?,18µM*
COc1ccc(C2CC(=O)Nc3c2c(C)nn3-c2ccc(C)cc2)cc1OC (centres undefined),6%,/,/,/,/,/
Cc1cc(-c2ccc(S(=O)(=O)Nc3cccc(C)c3C)s2)on1,-10%,/,/,/,2.9µM*,2.6µM*
Cc1nccn1CC(O)COc1ccc(Cl)cc1Cl (centres undefined),8%,-21%,-3,?,?,15µM*
CCc1ccc(Nc2nnc(SCC(=O)Nc3ccnn3C3CCCC3)s2)cc1,-1%,/,/,/,/,/
O=C1NC[C@@H](c2ccccc2)OC(=O)[C@@H](Cc2ccc(F)cc2)C/C=C\C[C@@H]1CC(=O)N(CCO)Cc1ccccc1,9%,-1%,-14,11%,?,16µM*
Cc1ccc(C)n1-c1nnc(N2CCC(C(=O)Nc3ccccc3Br)CC2)s1,-13%,/,/,/,?,16µM*
Cc1ccc(C(C)C)c(OCC(=O)Nn2c(C)nc3ccccc3c2=O)c1,?,-5%,23,-3%,-21%,6.5µM*
CSc1ncc2[nH]c(C(O)c3ccccc3)nc2n1 (centres undefined),-3%,-7%,34,?,9.2µM*,10µM*
O=C(CCc1ccccc1)Nc1ccc(Cl)cn1,0%,2.9µM*,0,5.8µM*,5.8µM*,3.3µM*
CCOC(=O)CNC(=O)CSc1nc(Cc2cccs2)nc2ccccc12,13%,-2%,-11,-15%,?,?
COc1ccc(CCNC(=O)Cn2ccc3cc(S(=O)(=O)N4CCCCC4)ccc32)cc1OC,-25%,/,/,/,?,?
O=C(NCCc1cccnc1)C12CC3CC(CC(C3)C1)C2,-3%,/,/,/,/,/
O=C(CSc1nnc(-c2ccncc2)n1-c1ccccc1)N1CCN(c2ccc(Cl)cc2)CC1,?,5%,14,10%,?,18µM*
